Source: the antibiotic and cytotoxicity screens of Wong et al. (2023)
Among all 39,000 compounds or so, about 3,300 (8.5%) were called active. The full list was thinned out, with actives kept by preference.

tested on: HepG2; experiment: cytotoxicity call (relative viability < 0.9); conditions: 10 µM

| SMILES | cytotoxicity call |
| --- | --- |
| C[C@@H]1CN([C@H](C)CO)C(=O)c2cc(NC(=O)Nc3ccc(F)cc3)ccc2O[C@@H](C)CCCCO[C@H]1CN(C)C(=O)NC1CCCCC1 | inactive |
| C[C@H]1CN([C@@H](C)CO)S(=O)(=O)c2ccc(-c3ccncc3)cc2O[C@@H]1CN(C)Cc1ccc(Oc2ccccc2)cc1 | inactive |
| C[C@H](CO)N1C[C@H](C)[C@@H](CN(C)C(=O)C2CCCCC2)OCCCC[C@H](C)Oc2ccc(NC(=O)CCC(F)(F)F)cc2C1=O | inactive |
| COc1ccc(NC(=O)Nc2ccc3c(c2)CC(=O)N([C@H](C)CO)C[C@H](C)[C@H](CN(C)Cc2ccc(Cl)c(Cl)c2)O3)cc1 | active |
| O=C(Nc1nn[nH]n1)C1CCCCC1 | inactive |
| COc1c(O[C@@H]2O[C@H](CO)[C@@H](O)[C@H](O)[C@H]2O)cc2oc(-c3ccc(O)c(O)c3)c(O)c(=O)c2c1O | inactive |
| COc1ccc(NC(=O)N(C)C[C@H]2OCCCC[C@@H](C)Oc3ccc(NS(=O)(=O)c4ccc(C)cc4)cc3C(=O)N([C@@H](C)CO)C[C@@H]2C)cc1 | inactive |
| O=C(OCC1OC(OC(=O)c2cc(O)c(O)c(OC(=O)c3cc(O)c(O)c(O)c3)c2)C(OC(=O)c2cc(O)c(O)c(OC(=O)c3cc(O)c(O)c(O)c3)c2)C(OC(=O)c2cc(O)c(O)c(OC(=O)c3cc(O)c(O)c(O)c3)c2)C1OC(=O)c1cc(O)c(O)c(OC(=O)c2cc(O)c(O)c(O)c2)c1)c1cc(O)c(O)c(OC(=O)c2cc(O)c(O)c(O)c2)c1 (stereo not drawn) | active |
| COc1ccc([Si](C)(C)[C@@H]2[C@@H](CCn3cc(CCO)nn3)O[C@]3(C(=O)N(Cc4ccc(N5C(=O)c6cccc7cccc5c67)cc4)c4ccccc43)[C@H]2C)cc1 | active |
| O=C(C[C@H]1CC[C@@H]2[C@H](COC[C@H](O)CN2S(=O)(=O)c2cccc(F)c2)O1)NCc1ccncn1 | inactive |
| C[C@H]1CN([C@@H](C)CO)C(=O)c2ccccc2-c2ccccc2CO[C@@H]1CN(C)C(=O)Nc1ccccc1C(F)(F)F | inactive |
| C[C@H]1CCCCO[C@H](CN(C)C(=O)Nc2ccc(F)cc2)[C@@H](C)CN([C@@H](C)CO)C(=O)c2cc(NS(=O)(=O)c3ccc(F)cc3)ccc2O1 | active |
| C[C@@H]1CN([C@@H](C)CO)C(=O)c2cc(NC(=O)Nc3cccc4ccccc34)ccc2O[C@@H](C)CCCCO[C@H]1CN(C)C(=O)NC1CCCCC1 | inactive |
| O=C(C[C@@H]1CC[C@H]2[C@@H](COC[C@H](O)CN2S(=O)(=O)c2cccc(F)c2)O1)NCc1ccc(Cl)c(Cl)c1 | inactive |
| C[C@H]1CN([C@@H](C)CO)C(=O)c2cc(NC(=O)C3CCCCC3)ccc2O[C@@H]1CN(C)Cc1ccc(-c2ccccc2)cc1 | inactive |
| COc1cc(-c2coc3cc(O[C@@H]4O[C@H](CO)[C@@H](O)[C@H](O)[C@H]4O)c(OC)c(O)c3c2=O)cc(O)c1OC | inactive |
| COc1ccc(NC(=O)N(C)C[C@@H]2OCCCC[C@@H](C)Oc3ccc(NS(=O)(=O)c4cccs4)cc3C(=O)N([C@@H](C)CO)C[C@H]2C)cc1 | inactive |
| Cc1cccc(OC[C@H](O)Cn2c(N3CCN(C)CC3)nc3c2c(=O)n(C)c(=O)n3C)c1 | inactive |
| C[C@H]1CN([C@@H](C)CO)C(=O)Cc2cc(NC(=O)CCCN(C)C)ccc2O[C@H]1CN(C)Cc1ccc(Oc2ccccc2)cc1 | inactive |
| COc1ccc(CN(C)C[C@@H]2Oc3c(NS(=O)(=O)c4cn(C)cn4)cccc3C(=O)N([C@@H](C)CO)C[C@@H]2C)cc1 | inactive |
| CCOC(=O)C1=C(C)NC(C)=C(C(=O)OC)C1c1cccc([N+](=O)[O-])c1 (stereo not drawn) | inactive |
| C[C@@H]1CN([C@H](C)CO)C(=O)Cc2cc(NC(=O)Nc3ccc(F)cc3)ccc2O[C@@H]1CN(C)S(=O)(=O)c1cn(C)cn1 | inactive |
| COc1ccc(C(=O)Nc2cccc(CN3C(=O)[C@]4(O[C@H](CC(=O)N5CCC[C@H]5CO)[C@@H]([Si](C)(C)c5ccc(OC)cc5)[C@@H]4C)c4ccccc43)c2)cc1 | inactive |
| COc1ccc(S(=O)(=O)Nc2cccc3c2O[C@H](CN(C)S(=O)(=O)c2ccccc2)[C@H](C)CN([C@@H](C)CO)C3=O)cc1 | inactive |
| N=C(N)NCCCC[C@@H]1NC(=O)CCSSC[C@@H](C(N)=O)NC(=O)[C@@H]2CCCN2C(=O)[C@H](Cc2c[nH]c3ccccc23)NC(=O)[C@H](CC(=O)O)NC(=O)CNC1=O | inactive |

| SMILES | cytotoxicity call |
| --- | --- |
| C[C@H]1CCCCO[C@@H](CN(C)C(=O)Nc2ccc(C(F)(F)F)cc2)[C@@H](C)CN([C@@H](C)CO)C(=O)c2cc(NC(=O)c3ccncc3)ccc2O1 | inactive |
| C[C@@H]1CN([C@H](C)CO)C(=O)Cc2cc(NC(=O)Nc3ccc(C(F)(F)F)cc3)ccc2O[C@@H]1CN(C)S(C)(=O)=O | inactive |
| C[C@@H]1CN([C@H](C)CO)C(=O)Cc2cc(NS(=O)(=O)c3ccccc3)ccc2O[C@H]1CN(C)Cc1ccc(Cl)c(Cl)c1 | active |
| CC(C)NC(=O)Nc1ccc2c(c1)C(=O)N([C@H](C)CO)C[C@@H](C)[C@H](CN(C)Cc1ccc(Cl)c(Cl)c1)OCCCC[C@@H](C)O2 | active |
| C[C@H]1CN([C@@H](C)CO)C(=O)c2cc(NC(=O)Nc3ccc(C(F)(F)F)cc3)ccc2O[C@@H]1CN(C)Cc1ccccc1 | inactive |
| COc1ccc(NC(=O)N(C)C[C@@H]2Oc3ncc(C#CCN(C)C)cc3C(=O)N([C@@H](C)CO)C[C@@H]2C)cc1 | inactive |
| c1ccc(-c2nc3ccccc3o2)cc1 | inactive |
| COCCNC(=O)C[C@H]1CC[C@@H](NS(=O)(=O)c2ccc(C)cc2)[C@H](CO)O1 | inactive |
| O=C(Nc1ccccc1C(=O)O)c1nnc[nH]1 | inactive |
| O=C1CCC(=O)N1c1nccs1 | active |
| COc1ccc(NC(=O)Nc2ccc3c(c2)CC(=O)N([C@@H](C)CO)C[C@H](C)[C@H](CN(C)Cc2ccc(-c4ccccc4)cc2)O3)cc1 | active |
| C[C@@H]1CN([C@@H](C)CO)C(=O)Cc2cc(NS(=O)(=O)c3ccc(Cl)cc3)ccc2O[C@@H]1CN(C)C | inactive |
| C[C@@H]1CN([C@H](C)CO)C(=O)c2cccc(NS(=O)(=O)c3cn(C)cn3)c2O[C@H]1CN(C)CC1CC1 | inactive |
| C[C@@H]1CCCCO[C@@H](CN(C)S(=O)(=O)c2ccc(Cl)cc2)[C@H](C)CN([C@@H](C)CO)C(=O)c2cc(NC(=O)Nc3ccc(C(F)(F)F)cc3)ccc2O1 | inactive |
| C[C@@H]1CN([C@H](C)CO)C(=O)c2cc(NC(=O)Nc3cccc4ccccc34)ccc2O[C@@H](C)CCCCO[C@H]1CN(C)C(=O)NC1CCCCC1 | active |
| CC[C@@H](C)CCCCC(=O)N[C@@H](CCN)C(=O)N[C@H](C(=O)N[C@@H](CCN)C(=O)N[C@H]1CCNC(=O)[C@H]([C@@H](C)O)NC(=O)[C@H](CCN)NC(=O)[C@H](CCN)NC(=O)[C@H](CC(C)C)NC(=O)[C@@H](Cc2ccccc2)NC(=O)[C@@H](CCN)NC1=O)[C@@H](C)O | inactive |
| CN(C)CCCNC(=O)C[C@@H]1CC[C@H]2[C@@H](COC[C@@H](O)CN2C(=O)c2cc(Cl)cc(Cl)c2)O1 | inactive |
| COc1ccc2c3c([nH]c2c1)[C@H](CO)N(Cc1ccc(cc1)Cl)C[C@]13CCN(CC1)Cc1ccccc1 | active |
| COc1ccc(NC(=O)N(C)C[C@H]2OCCCC[C@H](C)Oc3ccc(NC(=O)CCC(F)(F)F)cc3C(=O)N([C@H](C)CO)C[C@@H]2C)cc1 | inactive |
| C[C@@H]1CN([C@@H](C)CO)S(=O)(=O)c2ccc(C#CC(C)(C)O)cc2O[C@H]1CN(C)C(=O)C1CCCCC1 | inactive |
| O=C(/C=C/c1ccc(O)c(O)c1)O[C@@H]1C[C@](O)(C(=O)O)C[C@@H](OC(=O)/C=C/c2ccc(O)c(O)c2)[C@H]1O | inactive |
| C[C@@H]1CN([C@H](C)CO)C(=O)Cc2cc(NC(=O)Nc3ccc4c(c3)OCO4)ccc2O[C@@H]1CN(C)Cc1ccc(C(F)(F)F)cc1 | active |
| COc1ccc(-c2cc(=O)c3c(O)cc(O[C@@H]4O[C@H](CO)[C@@H](O)[C@H](O)[C@H]4O[C@@H]4O[C@H](COC(C)=O)[C@@H](O)[C@@H](O)[C@H]4O)c(O)c3o2)cc1 | inactive |
| C[C@@H]1CCCCO[C@H](CN(C)C(=O)Nc2ccc(F)cc2)[C@H](C)CN([C@H](C)CO)C(=O)c2cc(NS(=O)(=O)c3ccccc3)ccc2O1 | inactive |
| O=S(=O)(NCC[C@@H]1CC[C@@H](NS(=O)(=O)c2ccccc2Cl)[C@H](CO)O1)c1ccc(F)cc1 | inactive |

| SMILES | cytotoxicity call |
| --- | --- |
| COc1cc(C2c3cc4c(cc3C(OC3OC5COC(c6cccs6)OC5C(O)C3O)C3COC(=O)C23)OCO4)cc(OC)c1O (stereo not drawn) | active |
| C[C@@H]1CN([C@@H](C)CO)S(=O)(=O)c2ccc(C#Cc3ccc(F)cc3)cc2O[C@H]1CN(C)S(=O)(=O)c1cn(C)cn1 | inactive |
| O=C(CCNc1n[nH]c(=O)[nH]c1=O)N1CCOCC1 | active |
| C[C@@H]1CN([C@@H](C)CO)C(=O)c2cccc(NS(C)(=O)=O)c2O[C@H]1CN(C)C(=O)Nc1ccc2c(c1)OCO2 | inactive |
| C[C@@H]1CN([C@H](C)CO)C(=O)c2cc(NS(=O)(=O)c3ccc(Cl)cc3)ccc2O[C@@H]1CN(C)Cc1ccc(-c2ccccc2)cc1 | active |
| C[C@@H]1CN([C@@H](C)CO)C(=O)c2cccc(NS(=O)(=O)c3cn(C)cn3)c2O[C@@H]1CN(C)Cc1ccc(C(=O)Nc2ccccc2N)cc1 | inactive |
| Nc1nnc(C(F)(F)F)[nH]1 | inactive |
| Nc1ncnc2c1ncn2[C@@H]1O[C@H](CSCC[C@H](N)C(=O)O)[C@@H](O)[C@H]1O | inactive |
| Nc1ncnc2c1ncn2[C@@H]1C=C[C@H](CO)O1 | inactive |
| C[C@H]1CCCCO[C@H](CN(C)S(=O)(=O)c2ccc(F)cc2)[C@@H](C)CN([C@@H](C)CO)C(=O)c2cc(NC(=O)Nc3ccc(F)cc3)ccc2O1 | inactive |
| C[C@@H]1CN([C@H](C)CO)C(=O)c2cccc(NC(=O)Nc3ccc(F)cc3)c2O[C@H]1CN(C)CC1CCCCC1 | inactive |
| CCCNC(=O)N1C[C@@H](C)[C@@H](OC)CN(C)C(=O)c2cc(NS(=O)(=O)CC(F)(F)F)ccc2OC[C@H]1C | inactive |
| COc1cccc(-c2cnc3c(c2)C(=O)N([C@H](C)CO)C[C@H](C)[C@H](CN(C)S(=O)(=O)c2ccccc2)O3)c1 | active |
| Cc1ccc2nc(-c3ccco3)[nH]c2c1 | inactive |
| O=C1c2ccccc2[C@@]2(Cc3ccccc3N(C3CC3)C2=O)[C@H](c2ccc(CO)cc2)N1Cc1ccccc1 | active |
| C[n+]1ccn(C[C@@]2(C)[C@H](C(=O)O)N3C(=O)C[C@H]3S2(=O)=O)n1 | inactive |
| C[C@@H]1CCCCO[C@H](CN(C)C(=O)C2CCCCC2)[C@@H](C)CN([C@H](C)CO)C(=O)c2cc(NC(=O)Nc3ccc(C(F)(F)F)cc3)ccc2O1 | inactive |
| COc1cc2c(cc1OC)CN(C(=O)[C@@H]1[C@H]3C(=O)O[C@H](c4ccccc4)[C@H](c4ccccc4)N3[C@H](c3ccc(O)cc3)[C@@]13C(=O)Nc1ccc(C#CC4(O)CCCCCC4)cc13)CC2 | inactive |
| CCCCC[C@@H](C)N | inactive |
| C[C@@H]1CCCCO[C@@H](CN(C)C(=O)c2ccccc2)[C@@H](C)CN([C@@H](C)CO)C(=O)c2cc(NS(=O)(=O)c3ccc(Cl)cc3)ccc2O1 | inactive |
| CC(C)NC(=O)Nc1ccc2c(c1)CC(=O)N([C@@H](C)CO)C[C@@H](C)[C@H](CN(C)Cc1ccc(-c3ccccc3)cc1)O2 | inactive |
| COc1ccc(S(=O)(=O)Nc2ccc3c(c2)C(=O)N([C@@H](C)CO)C[C@@H](C)[C@H](CN(C)Cc2ccc(-c4ccccc4)cc2)O3)cc1 | inactive |
| C[C@@H]1CN([C@H](C)CO)C(=O)c2cccc(NS(=O)(=O)c3cccs3)c2O[C@@H]1CN(C)S(=O)(=O)c1cn(C)cn1 | inactive |
| O=C1O[C@@H](c2ccccc2)[C@@H](c2ccccc2)N2[C@@H](c3ccc(O)cc3)[C@]3(C(=O)Nc4ccc(C#CC5=CCCCC5)cc43)[C@@H](C(=O)O)[C@H]12 | inactive |
| C[C@@H]1CN([C@H](C)CO)C(=O)c2cc(NC(=O)Nc3ccccc3)ccc2O[C@@H](C)CCCCO[C@@H]1CN(C)C(=O)NC1CCCCC1 | inactive |
